# An excerpt weighted towards active compounds, which were near 1.1% of everything screened.
# RXFP1 agonist: agonists of human relaxin receptor RXFP1. Q9HBX9. HEK293T-RXFP1 cAMP TR-FRET, 30 min; response scale: percent of porcine relaxin response, buffer zero. Potency, µM (top dose mostly 57.5 µM), inactives show at the highest dose activation, hits mostly activators. 370,000 tested, 0.3% active. AID 2676; also: potency is read from the fitted curve at half-maximal effect; % is scaled to controls: 0 for no effect and ±100 for the full control effect; nearly all actives have a fitted effect of over 60% in size
# Target sequence (Q9HBX9 whole entry, looked up): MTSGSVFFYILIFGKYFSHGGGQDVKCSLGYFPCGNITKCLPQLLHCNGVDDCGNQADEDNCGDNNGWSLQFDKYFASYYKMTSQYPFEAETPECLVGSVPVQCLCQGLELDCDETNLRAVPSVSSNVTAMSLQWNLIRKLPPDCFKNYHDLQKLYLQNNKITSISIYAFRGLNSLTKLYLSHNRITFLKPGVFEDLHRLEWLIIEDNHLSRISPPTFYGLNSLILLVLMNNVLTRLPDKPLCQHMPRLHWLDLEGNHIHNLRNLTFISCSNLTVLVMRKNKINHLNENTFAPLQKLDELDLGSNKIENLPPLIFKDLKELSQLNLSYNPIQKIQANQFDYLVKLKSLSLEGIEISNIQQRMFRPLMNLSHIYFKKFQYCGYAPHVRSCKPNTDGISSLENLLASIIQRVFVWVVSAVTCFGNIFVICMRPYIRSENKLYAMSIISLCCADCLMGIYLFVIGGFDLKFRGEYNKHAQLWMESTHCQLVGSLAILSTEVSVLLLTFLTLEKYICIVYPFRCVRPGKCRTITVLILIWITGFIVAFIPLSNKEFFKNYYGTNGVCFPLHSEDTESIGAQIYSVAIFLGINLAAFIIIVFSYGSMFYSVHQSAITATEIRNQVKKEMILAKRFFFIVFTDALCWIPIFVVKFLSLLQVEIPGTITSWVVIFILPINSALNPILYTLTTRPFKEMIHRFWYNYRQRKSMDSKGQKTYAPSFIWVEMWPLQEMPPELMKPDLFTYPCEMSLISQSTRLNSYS
#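 cAMP rise read by TR-FRET after 30 min, 37C compound exposure (up to 58 uM) in RXFP1-transfected HEK293 cells with Ro 20174 present. EC50 from Hill-equation fits, with 29 nM porcine relaxin as 100% and buffer as basal.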
# Tb PFK block: blocks T. brucei phosphofructokinase; O15648; T. brucei PFK, ADP-Glo luminescence; Potency, µM (top dose mostly 57.5 µM), for inactives: top-dose activity, negative = inhibition, hits mostly inhibitors; 330,000 tested, 0.17% active;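 also: potency is read from the fitted curve at half-maximal effect; 0% = uninhibited 1x PFK enzyme wells and -100% = no-enzyme wells; nearly all actives have a fitted effect of over 60% in size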
#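 Compounds were pin-transferred as a titration series up to 57 uM into substrate buffer (0.5 mM F6P, 0.1 mM ATP, pH 8.0), then 1.25 nM PFK was added and reactions ran 45 min before ADP-Glo detection.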
# RXFP1 antag: RXFP1 (human) relaxin receptor antagonism; 350,000 tested, 0.59% active; HEK293-RXFP1, relaxin-stimulated cAMP HTRF, 30 min; hits give low values; Q9HBX9; activity change, negative = inhibition, % at 57.5 µM;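 active = activity change of -60% or lower, but not beyond a set lower limit; inconclusive = change between -60% and -40%, or beyond the set limit; inactive = change above -40%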; also: % is scaled to controls: 0 for no effect and ±100 for the full control effect
# gsp ag: gsp mutant agonism | 340,000 tested, 0.13% active | gsp mutant cells, cAMP HTRF, 30 min | Potency, µM (series often up to 76.9 µM), for the others: at the top dose activation (cAMP increase), hits mostly activators | AID 624287; active = well fitted activation curve with a large enough effect; inconclusive = small, poorly fitted or top-dose-only effect, or another doubt; inactive = no such curve, though single readings can be large or run the other way; cell line not stated here;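 also: phosphodiesterase inhibitor Ro 20-1724 added with compounds to block cAMP breakdown; potency is read from the fitted curve at half-maximal effect; nearly all actives have a fitted effect of over 60% in size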
#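 Cells stably selected in G418 were plated at 2000/well, grown 16-24 hr, then given compounds in DMSO with the PDE inhibitor […] (300 uM solution added) for 30 min at 37C; cAMP was read by HTRF.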
# gsp antag: antagonists of gsp mutant (McCune-Albright syndrome); gsp-mutant cells, cAMP HTRF, 30 min; Potency, µM (top dose mostly 76.9 µM), without a hit: top-dose activity change, negative = inhibition, hits mostly inhibitors; 340,000 tested, 0.4% active; AID 624288; calls by dose curve; cell line not stated here;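 also: intracellular cAMP measured with PDE inhibitor Ro 20-1724 present during compound exposure; potency is read from the fitted curve at half-maximal effect; % is scaled to controls: 0 for no effect and ±100 for the full control effect; nearly all actives have a fitted effect of over 65% in size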
#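 Measurement of cellular cAMP by homogeneous time-resolved fluorescence following a 30 min compound exposure at 37C. The PDE inhibitor […] was present throughout; the assay buffer was DPBS with 0.05% BSA and 0.005% Tween 20.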
# p53 reactivator: restores transcriptional activity of mutant p53. Potency, µM (series often up to 92.2 µM), for inactives: at the highest dose activity change, positive = activation, usual class: activators. 320,000 tested, 0.063% active. H1299 p53-A138V BP100-luciferase reporter, luminescence, 24 h; also: potency is read from the fitted curve at half-maximal effect; % of control where 0% means no effect; nearly all actives have a fitted effect of over 45% in size
#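 H1299 (p53-null), stable ts p53-A138V + BP100-Luc; 1000 cells/well, Opti-MEM/10% FBS; cpd 4 pt, 1:5; 24 h, 37 deg C, 5% CO2; detection reagent 10 min RT; luminescence.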
# * hit, by the source's call; u = inconclusive; x = no result given; ! = not confirmed by another sample; [ ] = remark or other dose. Unless noted, calls follow the shape of the dose curve; as a rule, active = well fitted curve in the direction sought with a large enough effect; inconclusive = small, poorly fitted or top-dose-only effect, or another doubt; inactive = no such curve, though single readings can be large; an effect the other way counts as inactive or inconclusive.
SMILES,RXFP1 agonist,Tb PFK block,RXFP1 antag,gsp ag,gsp antag,p53 reactivator
COc1ccc(-c2nc(CSCC(=O)NC3CCN(Cc4ccccc4)CC3)c(C)o2)cc1OC,0%,0%,12,-12%,-6%,-3%
COc1cc(C(=O)Nc2nc(-c3ccc(C)cc3)cs2)ccc1OCC(=O)N1CCOCC1,2%,0%,-19,-2%,36%,-10%
c1ccc(C(CN2CCOCC2)c2ccccc2)cc1,1%,-5%,10,15%,-1%,-4%
O=c1[nH]c2sc3c(c2c2nncn12)CCCC3,0%,-6%,4,0%,35µM*,3%
O=c1[nH]c(SCc2ccc(Cl)cc2)nc2ccsc12,0%,5%,5,-24%,-2%,14%
CCN(CC)c1ccc(/C=N/OC(C)C(=O)Nc2ccc(C)cc2)cc1 (stereo unspecified),0%,2%,0,u,-1%,u
Cc1ccc(NC(=S)N(Cc2cccc(Br)c2)CC2CCC(C(=O)O)CC2)cc1 (stereo unspecified),0%,-8%,-7,8%,u,6%
Cc1cccc(N2CCN(C(=O)CCn3c(=S)[nH]c4cc5c(cc4c3=O)OCO5)CC2C)c1 (stereo unspecified),0%,7%,-77*,21%,-19%,13%
CCN(CCNC(=O)C1CCN(Cc2nc(-c3ccc(Cl)cc3)oc2C)CC1)c1ccccc1,1%,4%,-62*,1%,1%,-38%
CC12CCC(C(=O)N(CSC(=S)N/N=C\c3ccccc3Cl)C1=O)C2(C)C (stereo unspecified),0%,1%,-65*,0%[15.4 µM],-13%,26%
C#CC(C)(C)NC(=O)c1sccc1Oc1ccc(F)cc1[N+](=O)[O-],1%,0%,-13,-12%[15.4 µM],2%,10%
Cc1cccc(NC(=O)c2cc(NC(=O)C3CCCCC3C(=O)O)ccc2N2CCCCC2)c1 (stereo unspecified),-1%,-2%,2,-38%,35µM*,-7%
COc1ccc(C(=O)NC2CCCCCC2)cc1S(=O)(=O)N1CCCC1,1%,0%,-4,4%[15.4 µM],11µM*,-2%
COc1ccccc1Nc1c2c(nc3ccc(NC(=O)c4ccccc4F)cc13)CCCC2,2%,x,-66*,x,x,x
CC(=O)c1cc(Cl)ccc1OCc1cccc(S(=O)(=O)N2CCOCC2)c1,3%,19%,-17,-8%,35µM*,-5%
COc1ccc(OCC(=O)N2CCN(c3cccc(Cl)c3)CC2)cc1,2%,-26%,7,11%[15.4 µM],-15%,-2%
Oc1ccc(-c2csc(Nc3ccccn3)n2)cc1O,-2%,-2%,-63*,-5%,-5%,u
Cc1nnc(SCCn2c(N3CCC(Cc4ccccc4)CC3)nc3c2c(=O)[nH]c(=O)n3C)s1,-1%,-3%,-29,-14%[15.4 µM],-16%,-1%
CNC(=S)N(Cc1cc2cc(C)ccc2n2nnnc12)CC(C)(C)CN(C)C,u,-1%,-2,0%,2%,2%
O=c1cc(CSc2nc3ccccc3c(=O)[nH]2)c2ccc(O)cc2o1,1%,0%,-35,11%[15.4 µM],u,-2%
CC(C)(C)NC(=O)C(c1ccccc1)N(Cc1ccco1)C(=O)c1csnn1 (stereo unspecified),1%,-4%,12,1%,-26%,-1%
CC1CN(CCOc2ccccc2C(C)C)CC(C)O1 (stereo unspecified),-2%,2%,-7,3%,8%,6%
Cc1nn(-c2ccccc2)c2sc(-c3n[nH]c(=S)o3)cc12,14%,4%,4,8%,-7%,-3%
Cc1cccc(-c2nc(CSCC(=O)N3CCN(c4cccc(C)c4C)CC3)c(C)o2)c1,-1%,x,-14,x,x,x
Cc1cccc(N2CCN(c3ncnc4c3nc3n4CCCCC3)CC2C)c1 (stereo unspecified),4%,x,-70*,x,x,x
SMILES,RXFP1 agonist,Tb PFK block,RXFP1 antag,gsp ag,gsp antag,p53 reactivator
CC(N)=Nc1ccc([N+](=O)[O-])cc1,-2%,-2%,3,30%,14%,-10%
C=CCN1C(=O)/C(=C/c2ccc(OC(C)=O)c(OCC)c2[N+](=O)[O-])SC1=S,2%,-1%,-12,-119%,25µM*,6%
O=C(Nc1ccc(NC(=O)C2CC2)nc1)c1ccccc1F,2%,3%,-9,3%[15.4 µM],-8%,28%
COCCNC(=O)c1cnn2c(C(F)(F)F)cc(-c3ccc(C)cc3)nc12,-1%,-4%,-12,-78%,35µM*,13%
O=C(N/N=C/c1ccc(-c2ccccc2)o1)c1ccccc1O,0%,2%,-85*,u,-13%,3%
O=C(Cn1cc(C(=O)C2CC2)c2ccccc21)Nc1ccc(Br)cc1,20µM*,x,7,x,x,x
Cc1ccccc1N/N=C/c1sc(=O)n(Cc2cccc(C(=O)O)c2)c1Cl,-2%,-2%,-73*,u,u,1%
NC(=O)c1ccsc1NC(=O)COC(=O)/C=C/c1ccccc1,0%,0%,-69*,23%[15.4 µM],u,2%
O=C(NC(NC(=S)Nc1c(Cl)cccc1Cl)C(Cl)(Cl)Cl)c1cccc([N+](=O)[O-])c1 (stereo unspecified),-2%,2%,-38,-12%,35µM*,-5%
CC(=O)N1c2ccc(S(=O)(=O)NCC3CCC(C(=O)N(C)Cc4ccccc4)CC3)cc2CC1C (stereo unspecified),0%,-1%,21,-13%,-18%,-2%
CCOC(=O)c1cccc(NC(=O)CCCn2nc(C)c3c(C)n(-c4ccccc4)nc3c2=O)c1,1%,x,2,x,x,x
Cc1ccc(NC(=O)Cn2c(-c3ccc(F)cc3)cnc2SCC(=O)Nc2c(C)cccc2C)cc1,-2%,1%,-9,7%,11%,0%
CN=C1SC(CC(=O)NCCc2ccc(OC)c(OC)c2)C(=O)N1C (stereo unspecified),1%,0%,-7,28%,7%,0%
CCc1ccc2nc(NC(=O)CSCc3c(C)noc3C)sc2c1,-1%,-2%,-2,1%,-37%,11%
CN(c1ccc(C(=O)COC(=O)C2CC2)cc1)S(C)(=O)=O,x,8%,-6,-2%,-1%,35µM*
Cc1onc(-c2ccccc2)c1C(=O)Nc1cccc2nsnc12,u,-1%,-4,35µM*,21%,0%
Cc1ccccc1S(=O)Cc1ccc(C(=O)N2CCN(c3cccc(C)c3C)CC2)o1 (stereo unspecified),6%,x,-98*,x,x,x
O=C(CS(=O)(=O)c1cccc(Cl)c1)Nc1ccccc1Cl,1%,4%,4,0%,-4%,-4%
COc1ccccc1C1CCN(c2cc(O)ccc2[N+](=O)[O-])CC1,-2%,-5%,-11,-6%[15.4 µM],32µM*,2%

# High-throughput results (PubChem)
